Compounds with a hit are over-represented: about 3.7% of the library has one in this group of screens.
Nrf2 inh: Nrf2 qHTS screen for inhibitors. A549 ARE-Fluc reporter, luciferase luminescence, 18-24 h. Potency, µM (top dose mostly 46 µM), without a hit: at the top dose activity change, negative = inhibition, usual class: inhibitors. hit rate 2.1% among 360,000. AID 504444, 2011; further: potency means the concentration at half of the fitted maximal effect; on the % scale 0 is the no-effect control and ±100 the full control effect; nearly all actives have a fitted effect of over 60% in size
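Nrf2 function is reported as luminescence of an ARE-controlled luciferase in A549 cells. Compounds were tested at several concentrations, and a CellTiter-Fluor read on the same wells flagged cytotoxicity.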
ClpP mod: qHTS Assay for Activators of ClpP; hit rate 1.9% among 340,000; ATP-dependent Clp protease proteolytic subunit (Bacillus subtilis (strain 168)), P80244; purified B. subtilis ClpP, FRET peptide cleavage, 20 min; Potency, µM (doses to about 57.5 µM), for the others: top-dose activity change, negative = active; active means well fitted falling curve with a large enough effect; inconclusive means small, poorly fitted or top-dose-only effect; inactive means no such curve, though single readings can be large or run the other way; further: potency means the concentration at half of the fitted maximal effect; the source files actives as falling curves though it sought activators and does not explain the sign; nearly all actives have a fitted effect of over 65% in size
Target sequence (P80244 whole entry, looked up): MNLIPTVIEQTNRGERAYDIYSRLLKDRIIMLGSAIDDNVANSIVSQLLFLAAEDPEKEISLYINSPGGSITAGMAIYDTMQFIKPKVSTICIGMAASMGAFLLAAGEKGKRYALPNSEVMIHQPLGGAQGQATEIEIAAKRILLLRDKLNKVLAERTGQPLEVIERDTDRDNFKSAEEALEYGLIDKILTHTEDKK
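Buffer: 100 mM Tris/HCl pH8, 100 mM KCl, 0.05% low protease BSA, 2.5% glycerol, 0.01% Tween-20. ClpP 10 microg/mL final; 20 min RT; delta FRET normalized to ADEP and DMSO controls.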
p53 reactivator: qHTS assay for re-activators of p53 using a Luc reporter. H1299 p53-A138V BP100-luciferase reporter, luminescence, 24 h. Potency, µM (top dose mostly 92.2 µM), without a hit: at the top dose activity change, positive = activation, hits mostly activators. hit rate 0.063% among 320,000; further: potency means the concentration at half of the fitted maximal effect; % of control where 0% means no effect; nearly all actives have a fitted effect of over 45% in size
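H1299 (p53-null), stable ts p53-A138V + BP100-Luc; 1000 cells/well, Opti-MEM/10% FBS; cpd 4 pt, 1:5; 24 h, 37 deg C, 5% CO2; detection reagent 10 min RT; luminescence.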
A549 viability: Nrf2 qHTS screen for inhibitors: counterscreen for cytotoxicity; A549 ARE-Fluc cells, CellTiter-Fluor viability, 18-24 h; Potency, µM (highest dose often 46 µM), without a hit: at the highest dose activity change, negative = cytotoxicity, hits mostly inhibitors; hit rate 0.16% among 390,000; AID 504648, 2011; further: potency means the concentration at half of the fitted maximal effect; on the % scale 0 is the no-effect control and ±100 the full control effect
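A549 ARE-Fluc cells in 5% FBS OPTI-MEM, 5000 cells/well, rested 2 h then exposed to compounds in concentration-response for 18-24 h at 37 °C. Viability by CellTiter-Fluor fluorescence (Ex 405/Em 525) after 30 min; luciferase luminescence (BugLite, 15 min, RT) read afterwards.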
miR-21 reporter: qHTS Assay for Modulators of miRNAs and/orActivators of miR-21 | HeLa miR-21 FLuc reporter, luciferase, 48 h | Potency, µM (highest dose often 38.3 µM), without a hit: top-dose activity change, positive = activation, hits mostly activators | 340,000 tested, under 10 active | AID 2288, 2010;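 further: % of control where 0% means no effect; miR-21 action dims this reporter so a rising signal means less miR-21 action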
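Using DMEM plus 10% FBS, HeLa miR-21-FLuc cells are incubated with test compounds (final up to about 40uM) for 48 hours; firefly luciferase signal is then imaged following reagent-mediated lysis.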
Nrf2 activator: qHTS of Nrf2 Activators. Potency, µM (series often up to 46.1 µM), without a hit: at the highest dose activation, most hits filed as activators. AID 624171, 2012. AREc32 ARE-luciferase reporter (MCF7-derived line), luminescence, 24 h. hit rate 0.31% among 410,000; further: potency means the concentration at half of the fitted maximal effect; % of control where 0% means no effect; nearly all actives have a fitted effect of over 65% in size
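AREc32 cells carrying an ARE-driven firefly luciferase, 1000 cells/well in OPTI-MEM with 5% FBS, dosed after overnight attachment and incubated 24 hr at 37 deg C. Steady-Glo luminescence read after 30 min at RT.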
ClpP inh valid: qHTS Assay for Activators of ClpP: Hit Validation of Inhibitors; shares compounds with ClpP mod; purified B. subtilis ClpP, FRET-FV substrate cleavage, 20 min; Potency, µM (series often up to 57.5 µM), for the others: at the top dose activity change, negative = inhibition, usual class: inhibitors; hit rate 40% among 470; AID 743245, 2014; further: potency means the concentration at half of the fitted maximal effect; on the % scale 0 is the no-effect control and ±100 the full control effect; nearly all actives have a fitted effect of over 70% in size
Active calls of the source: *; ? = inconclusive; . = not tested or not shown; [ ] = another dose, or the depositor's remark. Unless noted, the call rests on the fitted dose curve; in most records, active means well fitted curve in the direction sought with a large enough effect; inconclusive means small, poorly fitted or top-dose-only effect, or another doubt; inactive means no such curve, though single readings can be large; an effect the other way counts as inactive or inconclusive.

SMILES | Nrf2 inh | ClpP mod | p53 reactivator | A549 viability | miR-21 reporter | Nrf2 activator | ClpP inh valid
COc1ccc(S(=O)(=O)N(C)c2ccc(C(=O)N3CCOCC3)cc2)cc1 | 2% | 2.2µM* | -13% | -1% | -7% | 4% | 0%
O=S(=O)(c1ccccc1)N1CCC2(CC1)OCCN2S(=O)(=O)c1cccs1 | 13% | 33% | 5% | 2% | . | 0% | 0%
CCOc1ccc(CC(=O)Nc2c(C(=O)Nc3ccccc3)oc3ccccc23)cc1OCC | ? | 231% | 2% | -15% | -1% | 0% | ?
c1ccc(-c2ccc(-c3cn4c(n3)CCC4)cc2)cc1 | ? | 2.8µM* | ? | -7% | -2% | 0% | 22µM*
O=C(NCc1ccccc1)C(c1cccc2ccccc12)n1c(=O)c(-c2cc3ccccc3[nH]2)nc2ccccc21 (stereo not given) | . | 42% | . | . | . | . | 6%
COc1ccc(S(=O)(=O)N2CCN(S(=O)(=O)c3ccc4c(c3)OCCO4)CC2)cc1C | -16% | 4µM* | 2% | 3% | -8% | 0% | 0%
O=c1c2ccccc2nc2n1CCCCN2 | 0% | 4µM* | 0% | 8% | -6% | -1% | 24µM*
CN(C)S(=O)(=O)c1ccc(C(=O)Nc2nc(-c3cc4ccccc4o3)cs2)cc1 | 6.5µM* | 140% | 5% | -18% | -11% | 0% | -25%
CNc1nnc(-c2cccc(N(C)C)c2)s1 | -3% | 39% | 6% | -5% | -58% | -1% | 0%
CCCCCn1cc2c(c1-c1ccc(Cl)cc1)c(=O)n(C)c(=O)n2C | -21% | 10µM* | . | 6% | 0% | -1% | ?
COc1cc2ccccc2cc1C(=O)Nc1ccc(Br)cn1 | 24% | 3.5µM* | . | 8% | -30% | 14% | ?
O=C(Nc1cccc(-c2cn3ccccc3n2)c1)c1cc2ccccc2oc1=O | -5% | 37% | ? | -2%[1.84 µM] | -49% | 2% | 14%
CCOc1ccc(N2CC(C(=O)Nc3ccc(S(=O)(=O)N4CCCCC4)cc3)CC2=O)cc1 (stereo not given) | -17% | 7.9µM* | 6% | -6% | . | 0% | -1%
CCc1nc2ccc(C(=O)NCc3ccc(OC)c(OC)c3)cc2nc1CC | . | -4% | . | 3% | 9% | 1% | .
Cc1ccc(S(=O)(=O)ON2C(=O)c3ccccc3C2=O)c(C)c1 | -24% | 0% | ? | -5% | -6% | 0% | .
COCCCNC(=O)CC(NS(=O)(=O)c1ccc(C)cc1)c1ccco1 (stereo not given) | . | 3.2µM* | -1% | 0% | -3% | 0% | -7%
COc1ccc(-n2ncc(C(=O)Nc3ccc4c(c3)OCCO4)c2C2CCN(C(=O)OC(C)(C)C)CC2)cc1 | ? | -4% | . | -13% | 28% | 0% | .
COc1ccc(-c2nc(NC(=O)c3ccc(OCC(=O)Nc4ccc(F)cc4)c(OC)c3)sc2C)cc1 | 15µM* | 144% | 1% | ? | 4% | 0% | 19µM*
O=C(NCc1ccccc1)C(c1ccc(C(F)(F)F)cc1)n1c(=O)c(-c2cc3ccccc3[nH]2)nc2ccccc21 (stereo not given) | . | 28% | . | . | . | . | -5%
COc1ccc(CN(Cc2ccccc2)S(=O)(=O)c2ccccc2)cc1COc1ccc(NC(C)=O)cc1 | 16% | . | . | -8% | . | . | .
Cc1cccc(OCC(=O)Nc2ccc3c(c2)nc(CCN2CCC(C)CC2)n3C)c1 | -24% | -9% | -10% | ? | -2% | 13% | .
CCc1ccc(OCC(=O)O/N=C(\N)c2ccncc2)cc1 | -7% | 0% | -11% | 2% | -27% | 0% | .
O=S(=O)(Oc1ccccc1)c1ccc(Cl)c(Cl)c1 | -1% | . | . | 10% | . | 0% | .
O=C(C[n+]1cccc2ccccc21)c1ccc([N+](=O)[O-])cc1 | ? | . | 0% | ? | 3% | 15% | .
O=c1oc2ccc3ccccc3c2cc1-c1nc2ccccc2o1 | 23% | 2.5µM* | . | ? | . | 16% | 24%
SMILES | Nrf2 inh | ClpP mod | p53 reactivator | A549 viability | miR-21 reporter | Nrf2 activator | ClpP inh valid
O=C(CCNC(=O)c1ccc(Br)o1)NCc1ccc(Cl)cc1 | . | 1% | -1% | 7% | -7% | -1% | .
Cc1ccc(-n2c(SCc3ccccc3F)nc3[nH]ncc3c2=O)cc1Cl | . | 2% | . | ? | 4% | -2% | .
O=C(CSCc1ccc(F)cc1)N1CCc2c([nH]c3ccccc23)C1c1ccc(F)cc1 (stereo not given) | . | -4% | . | ? | ? | 1% | .
CC(C)NC(=O)c1ccc2c(=O)n(CC3CCCO3)c(=S)[nH]c2c1 (stereo not given) | ? | 4% | -1% | 5% | 0% | 0% | .
Cc1ccc(C(=O)Nc2cccc(-c3nc4ccccc4o3)c2)c(Cl)c1 | ? | 76% | . | -1% | -8% | 4% | ?
CC(C)CNC(=O)C1(C)CCCN1C(=O)CCc1cccs1 (stereo not given) | . | 0% | . | . | . | 0% | .
O=C(Nc1ccccc1Cl)c1cc2c(-c3ccccc3)nn(-c3ccccc3)c2s1 | -3% | ? | . | -4% | 0% | 0% | 19µM*
COc1ccc(OC)c2sc(N3CCN(C(=O)c4ccc5ncsc5c4)CC3)nc12 | 8% | . | -9% | 2% | . | 0% | .
CC(C)N1CCOC1c1ccccc1 (stereo not given) | 2% | 7.9µM* | . | -2% | . | 0% | -1%
CC(=O)c1cccc(NC(=O)CCS(=O)(=O)c2ccc(Br)s2)c1 | -1% | 1% | -2% | -2% | -4% | 4% | .
COC(=O)Nc1c(-c2ccccc2)nc2ccccn12 | . | 7.9µM* | -5% | -1% | 1% | 0% | 27µM*
O=C(Nc1ccc(F)cc1)N1CCN2C(=O)c3ccccc3C12c1ccccc1 (stereo not given) | -13% | 4µM* | -7% | -20% | 12% | 0% | 1%
COc1ccc2c(c1)CCc1c(C(=O)Nc3cc(C)n(Cc4ccc(Cl)cc4)n3)noc1-2 | -6% | 60% | 4% | 11% | -6% | -1% | -17%
COc1ccc(Cn2ccc3nc(C)c(C(=O)NCc4ccc(SC)cc4)cc3c2=O)cc1 | -23% | 184% | . | 2% | -8% | -1% | 24µM*

High-throughput results as filed in PubChem.
